Molecules are shown by their SMILES. The whole screen tested about 69,000 compounds, of which about 8,600 (12%) showed an effect of 50% or more. The sample as a whole holds a higher share of strong results than the screen did.

The experiment concerns Plasmodium berghei. Kind of experiment: Screen against P. berghei liver stage (PbLuc), transformed with Luciferase, at 10uM. The conditions noted are these: tested at 10 uM. Format: functional, HepG2.
Turning to `Cn1nccc1CCC(=O)NC1CCCN(c2ccccn2)C1` (stereo not drawn), the INHIBITION is recorded as 25.05%.

With `c1cc(-c2cscn2)cc(N2CCC(NCCc3cccs3)CC2)c1`, the INHIBITION is listed as 75.5%. The figure for `COc1nc2cc(C)ccc2cc1CN(C)Cc1n[nH]c2c1CCCC2` is 28.15%; for `CCc1nnc(Nc2cccc(C3CCN(C)CC3)n2)s1` it is 12.3%; for `CCCN1CCN(C(=O)c2cnccc2C)[C@H]2CS(=O)(=O)C[C@H]21` it is 19.4%. Consider `CCS(=O)(=O)N1CCc2c(cnc(-c3cccnc3)c2C(=O)O)C1`, for which the INHIBITION is given as -1.26%. Next, `O=C(Nc1cnn(COc2ccc(F)cc2Cl)c1)C1CC1`: 71.3%; `COc1ccccc1CN(C)C(=O)C[S+]([O-])Cc1cc(C)on1` (stereo not drawn): 5.29%. `CN(C)CC1CN(Cc2nnc(C(C)(C)C)o2)CCO1` (stereo not drawn): the INHIBITION was -104%. Regarding `Cc1ccc(CN2CCC3(C2)C(=O)N(CC(C)C)c2ccccc23)s1` (stereo not drawn), the INHIBITION worked out at 65.1%.

On to `COc1c(CNC(c2ccccc2F)c2nccn2C)c(C)nn1C` (stereo not drawn), for which the INHIBITION is on record as 2.95%. For the compound `CSCC[C@H](N)C(=O)NCc1cc2n(n1)CCCN(C(=O)N(C)C)C2`, the INHIBITION was 3.19%. As to `CN(C)C(=O)Cc1nc(CN2CCCC2Cn2cncn2)cs1` (stereo not drawn), the INHIBITION was 60.8%. Consider `CS(=O)(=O)NCc1cc(=O)n2c(n1)CN(Cc1ccco1)CCC2`, for which the INHIBITION was 52.3%. In the case of `O=C(NCc1cn2c(n1)CN(Cc1nccs1)CC2)C1CCC1`, the INHIBITION is on record as 11.4%. In the case of `CC(C)c1nnc2n1CCN(C(=O)c1cnc(C3CC3)s1)C2`, the INHIBITION stood at 43.1%.

For `COc1ccc2cc(C3CN(C(=O)N(C)C)CCO3)ccc2c1` (stereo not drawn), the INHIBITION was found to be 85.4%. Next, `Cc1cn2cc(-c3nc4c([nH]3)CCCNC4=O)nc2s1`: -54.3%; `CC(=O)N1CCCC1c1cc(N2CCN(CC3CC3)CC2)cc(C)n1` (stereo not drawn): 45.6%. Regarding `O=C(C1CC1)N1CCN(Cc2ccncc2)c2ncccc2C1`, the INHIBITION is reported as 5.56%.

Take `O=S(=O)(c1cccs1)N1CCCCC1c1ccn[nH]1` (stereo not drawn): the INHIBITION is on record as 29.3%. Take `CS(=O)(=O)NC(=O)c1nnn(-c2ccccc2)c1C1CC1`: the INHIBITION is listed as 8.64%. Regarding `CC(C(=O)NCCc1cccs1)N1CCC(n2ccnc2)CC1` (stereo not drawn), the INHIBITION is listed as 42.1%. With `Cc1cc(C(N)=O)nc(C2(C)CCCN2Cc2cnn(C)c2)n1` (stereo not drawn), the INHIBITION worked out at 18.3%.

For the compound `CN1CCN(c2ccccc2CNC(=O)Cc2ccccc2F)CC1`, the INHIBITION is given as 14.3%.

On to `Cc1nn(C)c2ncc(C(=O)N3CCNC(=O)C3)cc12`, for which the INHIBITION is on record as 1.86%.

Take `Cc1nc(N2CCOCC2)nc2c1CCN(Cc1nccn1C)CC2`: the INHIBITION is on record as 38.5%. The figure for `Cc1cc(CNc2cccc(Cl)c2C)no1` is 16.165%. For `COc1ccc(C)cc1S(=O)(=O)N[C@H]1CN(C(C)=O)C[C@@H]1C1CC1`, the INHIBITION worked out at 35.4%. `c1cncc(Cc2nnc3n2CCN(CC2CCCNC2)CC3)c1` (stereo not drawn): the INHIBITION is listed as 16.3%. `COc1ccc(CN2C[C@@H]3COC[C@H](N4CCN(C)CC4)[C@@H]3C2)cc1`: the INHIBITION was 40.4%. For the compound `O=C(Cc1cccc(O)c1)NCCNc1nccc(C(F)(F)F)n1`, the INHIBITION was 0.71%. Consider `CN(C)CCNC(=O)c1ccc2c(-c3nccs3)noc2c1`, for which the INHIBITION is -33%. The figure for `COc1ccc2cc(C3CN(C(=O)CN4CCCC4)CCO3)ccc2c1` (stereo not drawn) is 64.7%. Take `Cn1nnc2c1C(COCc1ccccn1)CN(C(=O)c1ccsc1)C2` (stereo not drawn): the INHIBITION stood at 1.9%.

Turning to `Cn1cnc2ccc(NC(=O)CC3CCN(C4CCCCC4)CC3)cc21`, the INHIBITION is 12.17%. The figure for `CCOCCCNC(=O)CCSCc1csc(C)n1` is 63.8%; for `CC(=O)N1CC2(CCNCC2)c2cc(Cl)ccc21` it is 14.9%.

For the compound `COC1COC2(CCN(CC3CCOCC3)CC2)C1` (stereo not drawn), the INHIBITION is on record as 14%. Take `O=C(c1cc(C2CC2)on1)N1CCCC(n2cccn2)C1` (stereo not drawn): the INHIBITION turned out to be 27.65%. For the compound `CN1CCOCC12CCN(Cc1ccoc1)CC2`, the INHIBITION came to -13.2%. Regarding `CNC(=O)C1(c2cnccn2)CCCN1C(=O)c1ccccn1` (stereo not drawn), the INHIBITION is 42.4%. The figure for `CCC1CN(C(=O)Cc2coc(-c3ccccc3)n2)CCO1` (stereo not drawn) is 7.4%; for `CCOCCCNC(=O)CN(c1ccc(F)c(F)c1)S(C)(=O)=O` it is 43.3%. As to `Cc1cn2c(n1)CCC(NC(=O)CCC(F)(F)F)C2` (stereo not drawn), the INHIBITION is listed as 54.9%. For `COc1ccc(-n2ccc(C(=O)NCCN3CCCCC3C)n2)cc1` (stereo not drawn), the INHIBITION is reported as 44.8%. The figure for `CCc1nnc(CN2CCOC(Cn3cc(C)cn3)C2)o1` (stereo not drawn) is 15.5%; for `CC(NCCCn1cccn1)c1ccc(N2CCCS2(=O)=O)cc1` (stereo not drawn) it is 5.58%; for `CS(=O)(=O)NCc1nnc2n1CCN(Cc1ccc(F)cc1)C2` it is 15.9%.

As to `Nc1nc2cn(C3CCCC3)c(=O)c-2c[nH]1`, the INHIBITION was determined as 51.8%. In the case of `CN(C)[C@@H]1CN(Cc2ccco2)C[C@@H]2CCCO[C@@H]21`, the INHIBITION worked out at -2.27%.

In the case of `CCN1CCC12CCN(C(=O)c1ccsc1)C2` (stereo not drawn), the INHIBITION is -30%. Take `CC(C)c1n[nH]c(C2CN(C(=O)Cn3ccccc3=O)CCO2)n1` (stereo not drawn): the INHIBITION stood at 62.1%. Regarding `O=C(O)c1ccnc(-c2ccnc(NCCc3ccc(F)cc3)n2)c1`, the INHIBITION worked out at 8.74%. With `c1c(CN2CCCC2)nc2n1CCN(CC1CC1)C2`, the INHIBITION was -44.4%.

Consider `CNc1ncc(CN2CCC(CCc3ccccc3)CC2)cn1`, for which the INHIBITION is 67.5%. Next, `O=S(=O)(C1CC1)N1CCC2(CCCN(c3ncccn3)C2)C1` (stereo not drawn): 19.6%; `O=C(Cc1ccsc1)N1CCCC(c2cc(C(F)F)n3ncnc3n2)C1` (stereo not drawn): 28%. Consider `CN1CCCN(c2ccc(F)cc2CNC(=O)c2cccnc2)CC1`, for which the INHIBITION came out at -12.2%.

On to `COC(=O)CCC(=O)N1CCc2nc(C(=O)N3CCCCC3)sc2CC1`, for which the INHIBITION is listed as 57.1%. On to `CS(=O)(=O)N1CCN(c2cnnc(N3CCCC3)c2)CC1`, for which the INHIBITION was -11.4%. Take `O=C(c1ccsc1)N1CCC2(CC1)COCCN(Cc1ccncc1)C2`: the INHIBITION was 25.2%. On to `Cc1ccc(-n2cc(C(=O)N3CCn4c(C)nnc4C3)nn2)cc1`, for which the INHIBITION is 15.9%. As to `CN(C)c1cc(C(F)(F)F)nc(N2CCCC2c2ccccn2)n1` (stereo not drawn), the INHIBITION amounted to -84.3%.

With `Cc1ncsc1CCC(=O)N1CCCC1c1cccnc1` (stereo not drawn), the INHIBITION is -2.79%. `CC(C)C(=O)NC1CCN(Cc2cccc3c2OCCO3)CC1`: the INHIBITION amounted to 6.81%.

Take `Cc1cnc(C)c(N2CCN(CCCc3[nH]nc(C)c3C)CC2)n1`: the INHIBITION was 30.3%. For the compound `Cn1cc(CN2CCC(F)(F)C3(CCN(c4cnccn4)C3)C2)cn1` (stereo not drawn), the INHIBITION is on record as -31.5%.

These data come from ChEMBL document CHEMBL4513216, “Probing the Open Global Health Chemical Diversity Library for Multistage-Active Starting Points for Next-Generation Antimalarials” (ACS Infect Dis, 2020).
